Reference: PubChem BioAssay AID2148 (The Scripps Research Institute Molecular Screening Center, 2009)
Screen size: about 2,400 compounds; about 1,500 (62%) were called active. Rule as the data show it: active = inhibition above about 22%; inactive = the rest. So high a share suggests a set chosen from earlier hits. A selection follows.

What follows are molecules tested against Melanin-concentrating hormone receptor 1 (Homo sapiens) (UniProt Q99705) (assay: MCHR1 antagonists in cells, counter-screen for GPR7 antagonist project, cell-based, fluorescence, human (AID 2148;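 also: 0% = vehicle with agonist and 100% = vehicle without agonist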)). Conditions: MCHR1-expressing cells, fluorescence antagonist assay; at 4.4 µM; active compounds read high.

| Structure (SMILES) | inhibition |
| --- | --- |
| CCc1ccc(N(C(=O)c2csnn2)C(C(=O)NC2CCCCC2)c2ccncc2)cc1 (configuration not stated) | 17.6% (inactive) |
| O=S(=O)(c1ccc(OCC(O)CN2CCN(c3ccccc3Cl)CC2)cc1)N1CCOCC1 (configuration not stated) | 38.9% (active) |
| S=C(NCCc1ccccc1)Nc1ccccc1 | 33.6% (active) |
| Cc1ccc(SCc2cc(=O)[nH]c(N3CCCCC3)n2)cc1 | -8.9% (inactive) |
| COc1ccc(N=C2SC(C(=O)Nc3ccc(F)cc3)CC(=O)N2C)cc1 (configuration not stated) | 3.76% (inactive) |
| CN(c1ccccc1)S(=O)(=O)c1ccc(C(=O)NCCc2ccccc2)cc1 | 11.5% (inactive) |
| CCC(C(=O)Nc1ccc(C(C)C)cc1)c1ccccc1 (configuration not stated) | 95.6% (active) |
| CN(C)S(=O)(=O)N1CCC(Oc2cccc(C(=O)NCCCC3CCCC3)c2)CC1 | 90.4% (active) |
| CCC(C)c1ccccc1NC(=O)CN(C)CC(=O)Nc1ccccc1SC (configuration not stated) | 24.8% (active) |
| CC(C)OCCCNc1ncnc2c1[nH]c1ccc(F)cc12 | 70.9% (active) |
| Clc1ccc(-c2cc(C3CCNCC3)[nH]n2)c(Cl)c1 | 35.6% (active) |
| Cc1ccc(NC2=C(Cl)C(=O)OC2OC(=O)c2ccccc2C)cc1 (configuration not stated) | 39.7% (active) |
| CC(NCc1ccccc1OC1CCCC1)c1ccccc1 (configuration not stated) | 33% (active) |
| COc1ccc(C(CCNCc2ccccc2F)c2ccc(F)cc2)cc1 (configuration not stated) | 42.1% (active) |
| CCc1ccc(NC(=O)c2ccc(Cn3cc([N+](=O)[O-])cn3)cc2)cc1 | 35.1% (active) |
| Cc1ccccc1Nc1nnc(SCC(=O)c2cc3ccccc3o2)s1 | 10.6% (inactive) |
| Cc1cccc(NC(=O)c2cccc(C(=O)Nc3cccc(C)c3C)n2)c1C | 25.4% (active) |
| Cc1ccccc1NC(=S)NC(=O)Cc1ccc(Cl)cc1 | 65.3% (active) |
| COc1ccc(NC(=O)C2CCC(CNS(=O)(=O)c3csc(C(N)=O)c3)CC2)cc1OC (configuration not stated) | 7.62% (inactive) |

| Structure (SMILES) | inhibition |
| --- | --- |
| CCCCCCCCCCOC(=O)Cn1c(COc2cccc(OC)c2)[n+](C)c2ccccc21 | 81.7% (active) |
| COc1ccccc1N(C(=O)Cn1nnc2ccccc21)C(C(=O)NCc1ccco1)c1ccc(C)o1 (configuration not stated) | 25.9% (active) |
| Cc1ccc(O)c(NC(=S)NC(=O)COc2ccc(Br)cc2)c1 | 83.8% (active) |
| c1ccc(C2CNCc3c2ccc2ccccc32)cc1 (configuration not stated) | 73.3% (active) |
| N=c1n(CCc2ccccc2)c2ccccc2n1Cc1ccccc1F | 53.5% (active) |
| CC(C)(C)CC(C)(C)NCC(O)COCCOc1ccc(Br)cc1 (configuration not stated) | 47.4% (active) |
| COc1ccccc1Oc1ccc(S(=O)(=O)Nc2cccnc2)cc1 | 39.9% (active) |
| N#CC1=C(SCc2ccc(C#N)cc2)N=C(N)C(c2nc(-c3ccccc3)cs2)C12CCCCC2 (configuration not stated) | 24.5% (active) |
| O=C(CC(=O)Nc1ccc(Cl)c(Cl)c1)N/N=C/c1ccc(O)cc1 | 12.4% (inactive) |
| Cc1ccc(C(=O)C[n+]2cc(-c3ccccc3)n3c2CCCCC3)cc1 | 16.7% (inactive) |
| Nc1nnc(SCC(=O)Nc2ccc3nc(SCC(=O)Nc4ccccc4)sc3c2)s1 | 81.6% (active) |
| O=C(Nc1ccccc1F)c1ccc2c(c1)OCO2 | 2.37% (inactive) |
| CC(=O)Nc1ccc(S(=O)(=O)N(C)CC(=O)NCCC2=CCCCC2)cc1 | -1.52% (inactive) |
| O=C(CCc1ccccc1)Nc1ccc(NC(=O)C2CC2)nc1 | 4.99% (inactive) |
| O=C(Nc1nc(-c2ccc3c(c2)OCO3)cs1)c1ccncc1 | 67.8% (active) |
| CCOc1ncccc1C(=O)NCCc1ccc(OC)cc1 | 13.4% (inactive) |
| CCN1/C(=C\c2ccc3ccccc3[n+]2CC)Sc2cc(C)ccc21 | 42.9% (active) |
| O=C(COc1ccccc1)NCc1ccc2c(c1)OCO2 | 1.89% (inactive) |
| COc1cc(OC)c(-n2cc(-c3ccc(Cl)cc3)[nH]c2=O)cc1Cl | 53.2% (active) |

| Structure (SMILES) | inhibition |
| --- | --- |
| Cc1ccc(NC(=O)CN2CCC3(O)CCCCC3C2c2ccc3c(c2)OCO3)c(C)c1 (configuration not stated) | 24.9% (active) |
| CC(=O)N1CCCc2cc(S(=O)(=O)N3CCCC(C(=O)N4CCN(c5cccc(Cl)c5)CC4)C3)ccc21 (configuration not stated) | 71.3% (active) |
| O=C(CN1CCN(C(=S)NC2CCCC2)CC1)Nc1ccc(Oc2ccccc2)cc1 | 52.8% (active) |
| CCSc1nsc(NC(=O)Nc2cccc(C(C)=O)c2)n1 | 62% (active) |
| Cc1cc(OCc2ccc(C(=O)Nc3ccc(C(=O)O)cc3)o2)ccc1Cl | 22% (active) |
| Cc1ccc(S(=O)(=O)n2cnc3ccccc32)c(C)c1 | -5.48% (inactive) |
| Cc1ccc(NC(=S)N(CCCN2CCC(C)CC2)Cc2ccco2)cc1 | -1.82% (inactive) |
| Cc1c(CCO)c(=O)n(-c2ccccc2)n1S(=O)(=O)c1ccc(F)cc1 | -12.3% (inactive) |
| CCN(CC)Cc1c(C(=O)OC)nnn1-c1nonc1N | 5.07% (inactive) |
| CN(C)CCCN(C(=O)c1ccc(S(=O)(=O)N2CCCCCC2)cc1)c1nc2ccc(Br)cc2s1 | 71.8% (active) |
| CCc1ccc(OCC2c3cc(OC)c(OC)cc3CCN2C(C)=O)cc1 (configuration not stated) | 29.6% (active) |
| O=[N+]([O-])c1ccc(N(CCO)Cc2ccccc2)c([N+](=O)[O-])c1 | 15.3% (inactive) |
| CC(C(=O)N1CCN(c2ccccc2F)CC1)c1ccc([N+](=O)[O-])cc1 (configuration not stated) | 27.9% (active) |
| Cc1ccc2[nH]cc(CCNC(=O)c3ccc([N+](=O)[O-])cc3)c2c1 | 49% (active) |
| COc1ccc(NS(=O)(=O)c2ccc(NC(=S)NC(=O)CC(C)C)cc2)cc1 | 58.1% (active) |
| Cc1ccc(CNC(=O)C2CCN(S(=O)(=O)c3ccc4nc5c(c(C(=O)O)c4c3)CC(C)CC5)CC2)cc1 (configuration not stated) | 10.8% (inactive) |
| CC1(C)CC(CNCCC(c2ccc(F)cc2)c2ccco2)CCO1 (configuration not stated) | 23.9% (active) |
| COc1ccccc1CNC(=O)COc1ccc(C)nc1[N+](=O)[O-] | -4% (inactive) |
| OC(CNCC1CCCO1)Cn1c2ccc(Br)cc2c2cc(Br)ccc21 (configuration not stated) | 81.1% (active) |
